# Data as given in PubChem BioAssay (NCI).
# About 79,000 compounds went through this panel and 15% of them were active in at least one assay; those are over-represented in the sample as a whole. Calls of active or inactive are those of the source. Rule as the data show it: active = growth inhibition above about 70%; inactive = the rest.
# Columns and labels:
# [1] = NCI Yeast Anticancer Drug Screen. Data for the rad50 strain (AID 155);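 also: 0% = growth of vehicle-only cultures of the same strain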; conditions: S. cerevisiae rad50 strain growth inhibition, active compounds read high
# How it was run: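 Cells are treated with compound, grown, and their growth is then scored against vehicle-only cultures of the same repair-deficient yeast strain.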
# [2] = NCI Yeast Anticancer Drug Screen. Data for the mec2-1 strain (AID 157); conditions: S. cerevisiae mec2-1 strain, active compounds read high
# How it was run: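 Growth inhibition is read against vehicle-treated controls after compound exposure of the mec2-1 yeast strain, which is defective in DNA damage repair or cell cycle control.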
# [3] = NCI Yeast Anticancer Drug Screen. Data for the sgs1 mgt1 strain (AID 161);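 also: 0% = growth of cultures given vehicle only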; conditions: S. cerevisiae sgs1 mgt1 strain, active compounds read high
# How it was run: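 Percent growth inhibition was derived by comparing compound-exposed mutant yeast with vehicle-exposed cultures. The strain carries alterations in DNA damage repair.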
# [4] = NCI Yeast Anticancer Drug Screen. Data for the cln2 rad14 strain (AID 165);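 also: 0% = growth equal to vehicle treated cultures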; conditions: S. cerevisiae cln2 rad14 strain, active compounds read high
# How it was run: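 Growth inhibition, relative to vehicle-treated controls, is the read-out. The test organism is a yeast strain with defined genetic alterations, cln2 rad14.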
# [5] = NCI Yeast Anticancer Drug Screen. Data for the bub3 strain (AID 167); conditions: S. cerevisiae bub3 mutant strain, active compounds read high
# How it was run: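 Part of a panel of yeast mutants defective in DNA damage repair or cell cycle regulation. Each strain is grown with compound, and inhibition is calculated relative to solvent-treated cultures.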
# [6] = NCI Yeast Anticancer Drug Screen. Data for the mlh1 rad18 strain (AID 175); conditions: S. cerevisiae mlh1 rad18 strain growth inhibition, active compounds read high
# How it was run: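 Cells of a genetically altered yeast strain, deficient in DNA damage repair, were treated with compound. Their growth was then compared with that of vehicle-treated cultures to give inhibition.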
# [7] = at 5.0 µM (retest, dose inferred, filed as 0.5)
# [8] = at 50.0 µM (retest, dose inferred, filed as 5.0)
Structure (SMILES),"growth inhibition [1, 7]","growth inhibition [1, 8]",growth inhibition ([1]; at 50.0 µM),"growth inhibition [2, 7]","growth inhibition [2, 8]",growth inhibition ([2]; at 50.0 µM),"growth inhibition [3, 7]","growth inhibition [3, 8]",growth inhibition ([3]; at 50.0 µM),"growth inhibition [4, 7]","growth inhibition [4, 8]",growth inhibition ([4]; at 50.0 µM),"growth inhibition [5, 7]","growth inhibition [5, 8]",growth inhibition ([5]; at 50.0 µM),"growth inhibition [6, 7]","growth inhibition [6, 8]",growth inhibition ([6]; at 50.0 µM)
CC12CCC(=O)C=C1CCC1C2CCC2(C)C(C(=O)Cn3cnc4c(=S)nc[nH]c43)CCC12 (stereo unspecified),11% (inactive),25% (inactive),32.2% (inactive),5% (inactive),-6% (inactive),24.6% (inactive),-2% (inactive),23% (inactive),37.5% (inactive),-26% (inactive),19% (inactive),14.8% (inactive),0% (inactive),16% (inactive),-4.65% (inactive),-2% (inactive),22% (inactive),-4.7% (inactive)
Clc1nn2nnnc2c2ccccc12,-133% (inactive),87% (active),80.2% (active),-35% (inactive),82% (active),81.2% (active),-46% (inactive),65% (inactive),51.5% (inactive),-51% (inactive),24% (inactive),-31.6% (inactive),-51% (inactive),77% (active),65% (inactive),-102% (inactive),74% (active),73.8% (active)
C#CCNC(C)(C)C,1% (inactive),4% (inactive),98.5% (active),-5% (inactive),1% (inactive),99.4% (active),-2% (inactive),-3% (inactive),86% (active),-3% (inactive),2% (inactive),98.7% (active),3% (inactive),-2% (inactive),99.7% (active),-1% (inactive),1% (inactive),99.1% (active)
CCOC(=O)CC1(C)C(=O)CCCC1=O,3% (inactive),-2% (inactive),-3.7% (inactive),-2% (inactive),-2% (inactive),2% (inactive),0% (inactive),0% (inactive),3.65% (inactive),0% (inactive),-2% (inactive),-27.5% (inactive),-5% (inactive),-2% (inactive),-6.7% (inactive),-3% (inactive),-156% (inactive),-1% (inactive)
CCCCN(CCCC)CC(O)c1cc(-c2ccc(Cl)cc2)nc2cc(C)ccc12 (stereo unspecified),-5% (inactive),97% (active),99.2% (active),17% (inactive),98% (active),99.2% (active),11% (inactive),99% (active),99.6% (active),5% (inactive),97% (active),96.2% (active),6% (inactive),97% (active),98.9% (active),33% (inactive),98% (active),99.1% (active)
O=S1OCCS1 (stereo unspecified),10% (inactive),87% (active),98.8% (active),4% (inactive),90% (active),99% (active),11% (inactive),87% (active),98.5% (active),-3% (inactive),74% (active),97.4% (active),-1% (inactive),92% (active),99.2% (active),7% (inactive),95% (active),98.7% (active)
COc1ccc(-c2cc(C(=O)O)c3cccc(C(F)(F)F)c3n2)cc1,15% (inactive),85% (active),67.9% (inactive),4% (inactive),83% (active),57.6% (inactive),0% (inactive),92% (active),72.9% (active),22% (inactive),80% (active),64.5% (inactive),12% (inactive),78% (active),59% (inactive),17% (inactive),96% (active),89.7% (active)
CC(=O)/C(=C\c1cccc(Cl)c1)C(=O)CCN(C)C,24% (inactive),29% (inactive),14.8% (inactive),20% (inactive),33% (inactive),28.8% (inactive),20% (inactive),29% (inactive),50.5% (inactive),25% (inactive),29% (inactive),21.4% (inactive),13% (inactive),34% (inactive),4.4% (inactive),23% (inactive),40% (inactive),25.1% (inactive)
COc1ccc(C(=O)C(Br)CS(=O)(=O)c2ccc(C)cc2)cc1 (stereo unspecified),56% (inactive),99% (active),99% (active),36% (inactive),99% (active),99.4% (active),71% (active),99% (active),99.4% (active),18% (inactive),98% (active),97.8% (active),47% (inactive),98% (active),99.1% (active),48% (inactive),98% (active),99% (active)
[Cl][Ge]([c]1ccccc1)[c]1ccccc1.[Cl][Ge]([c]1ccccc1)[c]1ccccc1,22% (inactive),73% (active),33.4% (inactive),19% (inactive),79% (active),41.5% (inactive),23% (inactive),80% (active),55.1% (inactive),4% (inactive),70% (active),-4.65% (inactive),16% (inactive),80% (active),34.5% (inactive),12% (inactive),78% (active),76.3% (active)
Cc1ccc(S(=O)(=O)N/N=c2\c(C)c(C3=NS(=O)(=O)c4cc(S(N)(=O)=O)c(Cl)cc4N3)oc3c(Cl)cc(Cl)cc23)cc1,40% (inactive),63% (inactive),77.9% (active),32% (inactive),55% (inactive),47% (inactive),28% (inactive),59% (inactive),56.5% (inactive),33% (inactive),60% (inactive),65.9% (inactive),33% (inactive),73% (active),60.5% (inactive),44% (inactive),69% (inactive),59.2% (inactive)
COc1ccc2ccc(/C=C/[N+](=O)[O-])cc2c1OC,48% (inactive),98% (active),55.1% (inactive),40% (inactive),99% (active),88.2% (active),53% (inactive),99% (active),34.8% (inactive),41% (inactive),99% (active),37.9% (inactive),67% (inactive),99% (active),85.3% (active),37% (inactive),98% (active),67.6% (inactive)
O=C(OC1=C(Br)C(=O)c2ccccc2C1=O)c1ccccc1,13% (inactive),99% (active),74.5% (active),31% (inactive),99% (active),60.2% (inactive),32% (inactive),98% (active),66.3% (inactive),4% (inactive),58% (inactive),-17% (inactive),12% (inactive),89% (active),12.1% (inactive),38% (inactive),98% (active),51.2% (inactive)
O=S(=O)(Nc1ccccc1-c1ccc(Cl)cc1)c1ccccc1,-6% (inactive),14% (inactive),98.9% (active),-8% (inactive),8% (inactive),52.9% (inactive),-7% (inactive),-56% (inactive),97.5% (active),-12% (inactive),95% (active),98% (active),2% (inactive),91% (active),54.9% (inactive),-8% (inactive),57% (inactive),73.7% (active)
O=C(NCCCN1CCN(CCCNC(=O)c2cc(-c3ccccc3)nc3ccccc23)CC1)c1cc(-c2ccccc2)nc2ccccc12,49% (inactive),95% (active),84.6% (active),30% (inactive),95% (active),88.7% (active),26% (inactive),75% (active),8.55% (inactive),29% (inactive),41% (inactive),86.3% (active),30% (inactive),64% (inactive),86.1% (active),38% (inactive),96% (active),81.9% (active)
Cc1ncc(CO)c(C=NCCCCCCN=Cc2c(CO)cnc(C)c2[O-])c1[O-].[Cu+2],-2% (inactive),-1% (inactive),3.9% (inactive),-3% (inactive),1% (inactive),-20.4% (inactive),-4% (inactive),-5% (inactive),-5.85% (inactive),-5% (inactive),-1% (inactive),81.2% (active),-3% (inactive),-1% (inactive),25.9% (inactive),-2% (inactive),0% (inactive),25.4% (inactive)
CC(=O)OC1CCC2(C)C(=CCC3C2CCC2(C)C3CC(C(N)=O)C2C(C)=O)C1 (stereo unspecified),-2% (inactive),25% (inactive),49% (inactive),1% (inactive),79% (active),14.6% (inactive),6% (inactive),75% (active),76.8% (active),-3% (inactive),57% (inactive),61.6% (inactive),9% (inactive),97% (active),7.4% (inactive),-1% (inactive),70% (active),59.3% (inactive)
